Screen size: about 39,000 compounds; about 3,300 (8.5%) were called active. The sample as a whole holds a higher share of actives than the screen did.

The subject of this assay is HepG2. Kind of assay: cytotoxicity call (relative viability < 0.9). The conditions noted are these: 10 µM.
As to `C[C@H]1CN([C@@H](C)CO)C(=O)c2cc(NC(=O)Nc3ccc(C(F)(F)F)cc3)ccc2O[C@@H]1CN(C)Cc1ccc(Oc2ccccc2)cc1`, the cytotoxicity call is “inactive”.
Then `C[C@@H]1CN([C@@H](C)CO)C(=O)CCCn2nncc2CO[C@@H]1CN(C)C(=O)Nc1ccc(C(F)(F)F)cc1`, with “inactive”; and `CNC(=O)C[C@H]1CC[C@@H]2[C@H](COC[C@H](O)CN2C(=O)Nc2cccc(OC)c2)O1`, with “inactive”; and `COc1ccc(NC(=O)N(C)C[C@H]2OCCCC[C@H](C)Oc3ccc(NS(=O)(=O)c4ccc(C)cc4)cc3C(=O)N([C@H](C)CO)C[C@@H]2C)cc1`, with “inactive”.
The entry for `C[C@H]1CN([C@@H](C)CO)C(=O)c2ccccc2-c2ccccc2CO[C@H]1CN(C)Cc1ccc(-c2ccccc2)cc1` is “inactive”; for `C[C@@H]1CN([C@H](C)CO)C(=O)c2cc(NC(=O)Cc3ccccc3)ccc2O[C@@H](C)CCCCO[C@H]1CN(C)Cc1ccc(C(F)(F)F)cc1` it is “active”.
Take `C[C@@H]1CN([C@@H](C)CO)C(=O)c2cccc(NC(=O)CCCCCC(=O)Nc3ccccc3N)c2O[C@@H]1CN(C)Cc1ccc(-c2ccccc2)cc1`: the cytotoxicity call is “inactive”.
In the case of `C[C@@H]1CN([C@H](C)CO)C(=O)c2cccc(NC(=O)c3nc4ccccc4s3)c2O[C@H]1CN(C)C(=O)Nc1ccc(F)cc1`, the cytotoxicity call was “inactive”.
The entry for `CC(C)[C@H]1C(=O)N[C@@H](CCCNC(=N)N)C(=O)NCC(=O)N[C@@H](CC(=O)O)C(=O)N[C@H](Cc2ccccc2)C(=O)N1C` is “active”.
As to `C[C@H](CO)N1C[C@H](C)[C@H](CN(C)Cc2ccccc2F)Oc2cc(C#CC3CC3)ccc2S1(=O)=O`, the cytotoxicity call was “inactive”.
For `Cc1ccc(S(=O)(=O)N[C@@H](Cc2ccccc2)C(=O)NCCn2cc(CCC(=O)NO)nn2)cc1`, the cytotoxicity call is “active”.
The entry for `C[C@@H]1CN([C@H](C)CO)C(=O)c2cc(NC(=O)Nc3ccccc3)ccc2O[C@H]1CN(C)Cc1ccc(-c2ccccc2)cc1` is “active”; for `C[C@@H]1CN([C@H](C)CO)C(=O)c2cc(NC(=O)Nc3cccc4ccccc34)ccc2O[C@@H]1CN(C)Cc1ccc(C(F)(F)F)cc1` it is “inactive”.
Then `C[C@H]1CN([C@@H](C)CO)C(=O)c2cc(NC(=O)Cn3cnnn3)ccc2O[C@@H]1CN(C)S(=O)(=O)c1cn(C)cn1`, with “inactive”; and `Cc1nc(-c2ccccc2)cs1`, with “inactive”.
Then `CN(C)CCCN1C(=O)[C@@]2(Cc3ccccc31)c1ccccc1C(=O)N(Cc1ccccc1)[C@H]2c1ccc(CO)cc1`, with “inactive”; and `CC(C)NC(=O)N1C[C@H]2[C@H](C(=O)N(C)Cc3ccccn3)CCS(=O)(=O)[C@H]2C1`, with “inactive”; and `C[C@H](CO)N1C[C@H](C)[C@@H](CN(C)C(=O)C2CC2)OCc2cnnn2CCCC1=O`, with “inactive”.

(Values after the antibiotic and cytotoxicity screens of Wong et al. (2023).)
